Shown are actives, neighbours in structure and some others; about 7.9% of the full set was active somewhere.
KB-3-1 cytotox: KB-3-1 parental cell cytotoxicity. KB-3-1 viability, CellTiter-Glo ATP luminescence, 72 h. Potency, µM (series often up to 46.1 µM), actives largely listed as cytotoxic. 400,000 compounds, 1.4% hits; further: nearly all actives have a fitted effect of over 60% in size
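72 h, 37 °C compound treatment of KB-3-1 parental cells; CellTiter-Glo added, 10 min, luminescence read. Data corrected against DMSO-only plates and normalized before curve fitting.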
KB-V1 cytotox: KB-V1 MDR subline cytotoxicity; KB-V1 MDR cells viability, CellTiter-Glo, 72 h; Potency, µM (titrated, usually from 46.1 µM), actives largely listed as cytotoxic; 400,000 compounds, 3.4% hits; further: nearly all actives have a fitted effect of over 60% in size
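KB-V1 MDR subline cells in DMEM (phenol-red free, 10% FBS) exposed to compounds in qHTS concentration series for 72 h at 37 degrees C. Viability read by CellTiter-Glo luminescence; concentration-effect curves fitted after normalization and correction.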
HT1080-NT tox: kills 2HG-producing HT-1080-NT fibrosarcoma cells; HT-1080-NT fibrosarcoma viability, CellTiter-Glo ATP luminescence, 48 h; Potency, µM (doses to about 46.1 µM), usual class: cytotoxic; 360,000 compounds, 1.6% hits; AID 686970;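 further: NT is the 2HG producing partner of a matched IDH1 knockdown line; nearly all actives have a fitted effect of over 55% in size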
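Compounds were tested in concentration-response format on HT-1080-NT cells for 48 hours at 37 degrees C. Cell viability came from CellTiter-Glo luminescence; curves were classified by r2, response magnitude and activity.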
MCF10A rereplic: DNA re-replication induction in MCF 10a cells | MCF 10A DNA re-replication, Hoechst nuclear intensity, 48 h | Potency, µM (top dose mostly 46.1 µM), hits mostly activators | 350,000 compounds, 2.9% hits; further: nearly all actives have a fitted effect of over 50% in size
HT1080 IDH1KD tx: kills HT-1080 cells with IDH1 knockdown. HT-1080 IDH1 knockdown viability, ATP luminescence, 48 h. Potency, µM (series often up to 46.1 µM), actives largely listed as cytotoxic. 360,000 compounds, 2% hits
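After a 2 h attachment period, IDH1KD HT-1080 cells took pin-transferred compound for 48 h at 37 °C; ATP-based luminescence after 10 min room-temperature reagent incubation reported viability.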
SW480 rereplic: inducers of DNA re-replication in SW480 colon cancer cells | SW480 DNA re-replication, Hoechst DNA content imaging, 48 h | Potency, µM (doses to about 46.1 µM), actives largely listed as activators | 340,000 compounds, 1.8% hits | AID 624297; further: nearly all actives have a fitted effect of over 55% in size
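Quantitative HTS format with DMSO vehicle controls; 48 hr drug incubation at 37 C, then 40 min Hoechst staining and scanning imager measurement at 405 nm excitation.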
A number is an active result; . = inactive; ? = inconclusive; / = no result given; [ ] = remark or other dose. The call rests on the fitted dose curve; in most records, active means well fitted curve in the direction sought with a large enough effect; inconclusive means small, poorly fitted or top-dose-only effect, or another doubt; inactive means no such curve, though single readings can be large; an effect the other way counts as inactive or inconclusive.

SMILES	KB-3-1 cytotox	KB-V1 cytotox	HT1080-NT tox	MCF10A rereplic	HT1080 IDH1KD tx	SW480 rereplic
Cc1cccc(NC(=S)N/C(=N/S(=O)(=O)c2ccccc2)c2ccccc2)c1	.	.	.	.	.	.
COc1cc(NC(=O)COc2ccc(F)cc2)nc(OC)n1	.	.	.	?	.	20.6µM
COc1ccc(N(Cc2ccccc2)C(=O)CSc2nnc(Cn3nnc4ccccc43)o2)cc1	?	8.2µM	.	?	.	?
CCCn1c(=O)[nH]c(=O)c2c1nc(-c1ccccc1OC(F)F)n2CCOC	.	18µM	.	.	.	.
Cc1ccc(SCc2cc(=O)[nH]c(Nc3nc(C)c4ccccc4n3)n2)cc1	.	9.2µM	.	.	.	.
COc1ccc(-c2csc3nc(-c4ccccc4OC)oc(=O)c23)cc1	.	.	?	20.6µM	?	16.4µM
COC(=O)c1cc2c(ccn2-c2ccc(F)cc2)n1Cc1cccc(OC)c1	.	13µM	.	?	?	?
CCOC(=O)c1ccc(Oc2nc(N(C)C)nc(N(C)C)n2)cc1	.	.	.	.	.	.[9.22 µM]
Cc1cc(C)c2nc(N3C(=O)C(O)=C(C(=O)c4ccco4)C3c3ccc(O)cc3)sc2c1 (stereo not given)	.	.	.	?	.	.
COc1ccc(OC)c(C2=CC(=O)C[C@H](c3ccc4c(c3)OCO4)C2)c1	10µM	?	?	?	?	?
COCCCNC(=S)NNC(=O)Cn1nc(C)c(Br)c1C	.	.	.	.	.	.
CC1CCN(c2ccc3c(c2)S(=O)(=O)c2ccccc2C3=O)CC1	.	.	.	18µM	.	23µM
CC(=O)Nc1ccc(OC(=O)c2ccc(Cl)cc2)cc1	.	.	.	.	.	.
O=C(O)c1cccc(CSc2nnc(-c3cccnc3)o2)c1	.	.	.	.	.	.
O=S(=O)(c1ccc(Cl)cc1)N1CCN(S(=O)(=O)N2CCCCCC2)CC1	.	.	.	.	.	.
O=C1c2cccc(OCC(=O)N3CCCc4ccccc43)c2CCN1Cc1ccc(Br)cc1	18µM	18µM	.	?	?	?
Cc1cc(C)cc(NC(=O)COC(=O)C2CC3C=CC2C3)c1 (stereo not given)	.	.	.	/	.	/
CCN(CCCNC(=O)c1cc2c(=O)n(C)c3ccccc3c2s1)c1ccccc1	.	.	/	/	/	/
Cc1cccc(N=N/C(=C\O)C(=O)c2cccs2)c1	.	25.9µM	?	?	13µM	.
O=C(Cn1cnc2c(oc3ccccc32)c1=O)N1CCCc2ccccc21	.	4.1µM	.	.	.	.
O=C(/C(N=Nc1cccc(C(F)(F)F)c1)=C(/O)c1cccs1)C(F)(F)F	?	?	?	21µM	21µM	.
CC(C)(C)NC(=O)Cn1cc(S(=O)(=O)Cc2ccc(F)cc2)c2ccccc21	?	.	/	/	/	/
CCOc1cc(CNCc2ccncc2)cc(Br)c1OCc1ccc(F)cc1	.	?	?	?	11µM	.
COc1ccc(C)c2sc(N(CCN(C)C)C(=O)/C=C/c3cccs3)nc12	?	?	21µM	.	?	.
Cc1cccc(-n2nnnc2SCn2nnc3ccccc3c2=O)c1	.	13µM	.	.	.	.
SMILES	KB-3-1 cytotox	KB-V1 cytotox	HT1080-NT tox	MCF10A rereplic	HT1080 IDH1KD tx	SW480 rereplic
Cn1nc(C(C)(C)C)cc1C(=O)N1CCCCC1c1cc(C(=O)NCc2ccccc2)no1 (stereo not given)	?	9.2µM	.	/	?	/
CCS(=O)c1scc(-c2ccc(Cl)cc2)c1C#N (stereo not given)	?	20.6µM	.	.	.	.
COc1cccc(CNC(=O)COC(=O)c2cccc(S(=O)(=O)N3CCN(C(C)=O)CC3)c2)c1	/	/	.	.	.	.
Cn1c(-c2ccccn2)[n+](C)c2ccccc21	.	.	.	.	.	.
COc1ccc(CN2CCC(C(=O)NC(C)c3cccc4ccccc34)CC2)cc1 (stereo not given)	.	.	.	/	.	/
CCCn1c(Nc2nc3ccccc3n2C)nc2ccccc21	?	?	13µM	?	16.4µM	?
Cc1cccc(/C=C2\Sc3ccc(C(=O)N4CCOCC4)cc3N(C)C2=O)c1	.	.	.	.	.	.
COc1ccc(O)c(C(=O)c2cc(SCC(=O)O)c3nc4sc5c(c4c(=O)n3c2)CCCC5)c1	.	.	.	.	.	.

Assay outcomes (PubChem BioAssay)
